Most compounds without a hit are left out; they make up all but 1.8% or so of the library.
LYPLA2 inh = blocks human lysophospholipase 2, a PME1 counter-screen; O95372; recombinant LYPLA2, FP-Rh probe fluorescence polarization; inhibition, % at 5.9 µM; 0.38% of 320,000 active; AID 2177;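 active means inhibition above the screen-wide mean plus 3 SD, limit set per campaign, cut at about 26% in these data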
Fam108B counter = Fam108B inhibition, counter-screen for RBBP9 inhibitors | 0.33% of 300,000 active | inhibition, % at 9.51 µM | AID 1947 | recombinant Fam108B, FP-Rh probe fluorescence polarization;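 active means inhibition above the screen mean inhibition plus 3 SD, computed separately per campaign, cut at about 18% in these data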;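 further: inhibitors lower polarization as less probe binds the enzyme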
GSTO1 counter = GSTO1 inhibition, counter-screen for RBBP9 inhibitors. P78417. recombinant GSTO1, activity-based probe fluorescence polarization. inhibition, % at 5.96 µM. 1.1% of 300,000 active;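 active means inhibition above the campaign mean inhibition plus 3 SD, cut at about 35% in these data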
LYPLA1 counter = LYPLA1 (human) inhibition in PME1 counter-screen | AID 2174 | O75608 | 0.16% of 320,000 active | recombinant LYPLA1, FP-Rh probe fluorescence polarization | inhibition, % at 5.9 µM;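 active means inhibition above the mean of all tested compounds plus 3 SD, set per campaign, cut at about 14% in these data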;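 further: inhibitors block serine hydrolase probe labeling of LYPLA1 so polarization falls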
Target sequence (O75608 whole entry, looked up): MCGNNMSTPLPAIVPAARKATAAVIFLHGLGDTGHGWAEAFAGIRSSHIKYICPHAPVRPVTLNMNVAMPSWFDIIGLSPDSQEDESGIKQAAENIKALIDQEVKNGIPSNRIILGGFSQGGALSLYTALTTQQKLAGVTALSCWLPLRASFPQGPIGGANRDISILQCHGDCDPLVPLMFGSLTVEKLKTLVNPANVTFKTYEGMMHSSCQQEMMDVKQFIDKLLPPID
PME-1 inh = blocks human protein phosphatase methylesterase 1; Q9Y570; inhibition, % at 5.9 µM; recombinant PME-1, FP-Rh probe fluorescence polarization; 0.53% of 320,000 active;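 active means inhibition above the campaign mean of all compounds plus 3 SD, cut at about 26% in these data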;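 further: competitive labeling of PME-1 active site by serine hydrolase directed probe; inhibitors block probe labeling so polarization falls and inhibition rises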
Target sequence (Q9Y570 whole entry, looked up): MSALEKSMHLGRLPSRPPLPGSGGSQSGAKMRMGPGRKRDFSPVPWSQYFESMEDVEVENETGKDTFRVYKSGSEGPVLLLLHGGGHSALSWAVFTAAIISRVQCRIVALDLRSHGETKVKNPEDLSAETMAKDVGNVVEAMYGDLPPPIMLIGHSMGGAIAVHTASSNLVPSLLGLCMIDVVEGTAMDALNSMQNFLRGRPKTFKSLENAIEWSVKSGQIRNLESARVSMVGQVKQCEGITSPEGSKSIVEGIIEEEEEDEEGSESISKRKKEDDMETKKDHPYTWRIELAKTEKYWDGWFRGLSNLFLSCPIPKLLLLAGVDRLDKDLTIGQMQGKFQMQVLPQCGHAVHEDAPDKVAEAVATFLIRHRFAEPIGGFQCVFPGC
PAD4 FP inh = PAD4 (human) enzyme inhibition | AID 485272 | inhibition, % at 6.36 µM | Q9UM07 | recombinant PAD4, RCA probe fluorescence polarization | 0.41% of 330,000 active;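 active means percent inhibition above a cutoff equal to the mean of all tested compounds plus 3 SD, cut at about 15% in these data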
GSTO1 confirm = confirmation of human GSTO1 inhibitors | shares compounds with GSTO1 counter | recombinant GSTO1, probe fluorescence polarization | inhibition, % at 5.96 µM | 54% of 2,400 active;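 active means inhibition above the primary screen's cutoff, its mean inhibition plus 3 SD, cut at about 35% in these data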;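 further: loss of polarization as inhibitors block binding of rhodamine sulfonate ester activity probe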
GSTO1 ABPP inh = blocks recombinant human glutathione S-transferase omega 1; recombinant GSTO1, gel ABPP SE-Rh probe fluorescence; 30% of 130 active; inhibition, % at 1 µM; shares compounds with GSTO1 counter; AID 463110;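 active means inhibition of the enzyme GSTO1 above about 75%, limit read from the data; inactive means inhibition below that limit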
Hits are given with their value; - = inactive; . = not tested or not shown.

SMILES	LYPLA2 inh	Fam108B counter	GSTO1 counter	LYPLA1 counter	PME-1 inh	PAD4 FP inh	GSTO1 confirm	others
Cc1nn(-c2ccccc2)c2c1C(c1ccco1)C(C#N)=C(N)O2 (configuration not stated)	-	-	40.6	-	-	-	-
C=CCN1C(=O)c2ccc(C(=O)N3CCN(S(=O)(=O)c4cccc(Cl)c4)CC3)cc2C1=O	-	-	-	-	-	-	.
COc1ccc(N2CCN(CC(=O)c3ccccc3)CC2)cc1	-	-	-	-	-	-	.
O=C(CCl)N1N=C(c2ccco2)CC1c1cccs1 (configuration not stated)	-	-	85	-	-	-	99
CCCCC[n+]1ccn(C2=C([O-])c3ccccc3C(=O)/C2=N\S(=O)(=O)c2ccc(Br)cc2)c1	-	-	47	-	-	-	-
CCOC(=O)C1CCCN(c2c(NCCN3CCCCC3CC)c(=O)c2=O)C1 (configuration not stated)	-	-	57.9	-	-	-	-
CN(C)CC(C)(C)CNS(=O)(=O)c1cccc2nsnc12	-	-	-	-	-	-	.
Cc1ccc(S(=O)(=O)NC(C)(C)C)cc1C(=O)OC(C)C(=O)NC1CC1 (configuration not stated)	-	-	-	-	-	-	.
COC/C=C/C1=CC2=CC(=O)C(C)(OC(=O)c3cnc4ccccc4n3)C(=O)C2=CN1c1ccccc1 (configuration not stated)	-	-	37.7	-	-	-	-
COc1ccccc1N1C(=NC(=O)COc2ccccc2)SC2CS(=O)(=O)CC21 (configuration not stated)	-	-	-	-	-	-	.
COc1cc2c(cc1OC)C(c1ccc(Br)cc1)NCC2 (configuration not stated)	-	-	-	-	-	-	.
COc1ccc(Nc2nnc(SC(C(=O)Nc3cc(C)ccc3C)c3ccccc3)s2)cc1 (configuration not stated)	-	-	-	-	-	-	.
CCOc1ccccc1NC1c2ccccc2C(=O)N1c1ccc(C)cn1 (configuration not stated)	-	-	-	-	-	-	.
CC1=NN(c2ccc(N)cc2)C(=O)C1	-	-	50	-	-	-	-
C/C(=N\NC(=O)c1ccccc1O)c1cccc(NC(=O)c2ccccc2)c1	-	-	-	-	-	-	.
O=C(O)/C=C\c1cc2c(cc1[N+](=O)[O-])OCO2	-	-	-	-	-	-	.
CC(C)Cn1c(N)c(C(=O)NCC2CCCO2)c2nc3ccccc3nc21 (configuration not stated)	-	-	-	-	-	-	.
CC(C)CCn1c(=O)c2ccccc2n2c(CCl)nnc12	-	-	81.4	-	-	-	95.3	GSTO1 ABPP inh=81.0
COc1cccc(-c2nc(CCl)cs2)c1OC	-	-	61	-	-	-	99	GSTO1 ABPP inh=-
Oc1ccc(-c2cn3c(n2)SCC3)cc1	-	-	-	-	-	-	.
CC1(OC(=O)CCc2ccccc2)C(=O)C=C2C=C(c3ccc(C#N)cc3)N(C3CCCCC3)C=C2C1=O (configuration not stated)	-	-	45	-	-	-	-
Cc1oc2c(c1C(=O)O)C(=O)c1ccccc1C2=O	-	-	61	-	-	-	62
O=C(CSc1ncn[nH]1)Nc1ccc(Cl)c(Cl)c1	-	-	52	-	-	-	-
N#C/C(=C\c1cc(O)c(O)c(O)c1)C(N)=O	-	-	59	-	-	-	-
Cc1ccc(NC(=O)Cn2cnc3sc(C(=O)NCc4ccco4)c(C)c3c2=O)cc1Cl	-	-	-	-	-	-	.
SMILES	LYPLA2 inh	Fam108B counter	GSTO1 counter	LYPLA1 counter	PME-1 inh	PAD4 FP inh	GSTO1 confirm	others
Cc1ccc(S(=O)(=O)N[C@@H](C)C(=O)OCC(=O)N2c3ccccc3NC(=O)C2(C)C)cc1	-	.	.	-	-	-	.
O=C(CCl)N1N=C(c2cccs2)CC1c1ccco1 (configuration not stated)	-	-	92	-	-	-	100
Cc1ccc(N=C2NC(=O)CS2)c(C)c1	-	-	-	-	-	-	.
CCc1ccc(NC(=O)Cn2c3[n+](c4c(F)c(F)ccc42)CCCCC3)cc1	-	-	77	-	-	-	89
O=C(O)c1cccc(NC2=C(n3nnc4ccccc43)C(=O)c3ccccc3C2=O)c1	-	-	62.3	-	-	-	44.9
NNC(=O)c1cc(O)c(O)c(O)c1	-	-	52.1	-	-	-	-
CC(=O)Oc1ccc(C(=O)Cc2ccc3ccccc3n2)c(O)c1C	-	-	-	-	-	-	.
Clc1ccc(-c2ccc(C=Nc3ccc(N4CCOCC4)cc3)o2)c(Cl)c1	-	-	-	-	-	-	.
CC(=O)N(/N=C1\Sc2ccccc2C1=O)c1ccccc1C	-	-	41	-	-	-	71
O=C(CSc1nnc(-c2ccco2)o1)c1ccc(F)c(F)c1	-	-	38	-	-	-	-
Cc1ccc2nc(N3CCN(CCO)CC3)nc(-c3ccccc3)c2c1	-	-	42.9	-	-	-	-
CN(C)c1ccc(Cl)cc1N	-	-	-	-	-	-	.
COc1ccccc1C(=O)NC(=S)Nc1ccccc1N1CCCC1	-	-	40	-	-	-	-
COc1ccc(/C=N/NC(=O)c2ccncc2)cc1COc1ccc(NC(C)=O)cc1	-	-	-	-	-	-	.
CC1(OC(=O)C2CCCC2)C(=O)C=C2C=C(c3ccsc3)N(CC3CC3)C=C2C1=O (configuration not stated)	-	-	40	-	-	-	-
CN(C)S(=O)(=O)c1ccc(Nc2ccc(-c3ccc4c(c3)OCCO4)nn2)cc1	-	-	-	-	-	-	.
CCOC(=O)c1nc(N/N=C/c2ccccc2)sc1Br	-	-	51.0	-	-	-	-

Bioassay records deposited in PubChem by The Scripps Research Institute Molecular Screening Center.
